The values that follow come from PubChem BioAssay.

Active and inactive are the calls of the source.

A short description of this experiment: E. coli DRC41 culture turbidity changes, primary screen, E. coli filamentation inducer project, strain DRC41, OD650, 48 h (AID 1152).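 Note: E. coli MC1000 strain DRC41 lacking acrAB efflux pump and sulA.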 As to conditions: E. coli DRC41 (acrAB sulA), higher = more signal, called active from +8 up or from −8 down.
`CON=C(C)CCC(=O)OC[C@H]1O[C@H](C#Cc2ccccc2)C=C[C@@H]1Oc1ccc(C)cc1`: the z-score was -2.47 (inactive). For the compound `CC(C)(C)N1C(=O)[C@H]2[C@H]3[C@H](O)[C@H](O)CC(=NOC[C@@H](O)COCc4ccco4)[C@@H]3CC[C@H]2C1=O`, the z-score was 0.0978 (inactive). Turning to `CO[C@@H]1[C@H](O)CO[C@H]1C=Cc1ccccc1`, the z-score is -0.0624 (inactive).

Regarding `CCN1C(=O)[C@H]2[C@H]3[C@H](O)[C@H](O)CC(=NOCC[C@@H]4C=C[C@H](OC(C)=O)[C@@H](COC(C)=O)O4)[C@@H]3CC[C@H]2C1=O`, the z-score was -0.405 (inactive).

With `CO[C@@H](C1CCCCC1)[C@@H](C)[C@H](OCc1cccc(Br)c1)[C@@H](C)CO`, the z-score is -0.409 (inactive). For the compound `CCOC(=O)CCN1C(=O)[C@H]2[C@H]3[C@H](O)[C@H](O)CC(=NOCC(C)C)[C@@H]3CC[C@H]2C1=O`, the z-score is -0.214 (inactive). `CCOC(=O)CCN1C(=O)[C@H]2[C@H]3[C@H](O)[C@H](O)CC(=NO[C@@H]4O[C@H](CO)[C@@H](O)[C@H](O)[C@H]4O)[C@@H]3CC[C@H]2C1=O`: the z-score was 0.998 (inactive).

For the compound `CO[C@H]1COC(=O)CC=C[C@@H](C)COC(=O)[C@H]2CCCN2C(=O)CC=C[C@H]1C`, the z-score was 0.694 (inactive). For the compound `CCOC(=O)[C@H](Cc1ccccc1)NC(=O)CCC1CC(OC(=O)NCc2cccc3ccccc23)CC2(CCCC(COC(=O)NCCc3ccccc3OC)O2)O1` (stereo not given in full), the z-score is -0.0287 (inactive). `Cc1ccc(S(=O)(=O)N[C@@H]2COC(=O)CC=C[C@@H](C)[C@H](NS(=O)(=O)c3ccc(C)cc3)COC(=O)[C@H](C)NC(=O)CC=C[C@H]2C)cc1`: the z-score was 0.328 (inactive).
